# FH mod: Identification of activators of human fumarate hydratase by quantitative high-throughput screening. AID 1347055, 2019. FH coupled MDH/diaphorase resazurin fluorescence, 15 min. Potency, µM (doses to about 79.9 µM), without a hit: at the top dose activity change, negative = inhibition, actives largely listed as inhibitors. Fumarate hydratase, mitochondrial (Homo sapiens), P07954. 54,000 compounds, 0.22% hits; also: the screen sought activators but most active calls are inhibition curves; nearly all actives have a fitted effect of over 45% in size
# Target sequence (P07954 whole entry, looked up): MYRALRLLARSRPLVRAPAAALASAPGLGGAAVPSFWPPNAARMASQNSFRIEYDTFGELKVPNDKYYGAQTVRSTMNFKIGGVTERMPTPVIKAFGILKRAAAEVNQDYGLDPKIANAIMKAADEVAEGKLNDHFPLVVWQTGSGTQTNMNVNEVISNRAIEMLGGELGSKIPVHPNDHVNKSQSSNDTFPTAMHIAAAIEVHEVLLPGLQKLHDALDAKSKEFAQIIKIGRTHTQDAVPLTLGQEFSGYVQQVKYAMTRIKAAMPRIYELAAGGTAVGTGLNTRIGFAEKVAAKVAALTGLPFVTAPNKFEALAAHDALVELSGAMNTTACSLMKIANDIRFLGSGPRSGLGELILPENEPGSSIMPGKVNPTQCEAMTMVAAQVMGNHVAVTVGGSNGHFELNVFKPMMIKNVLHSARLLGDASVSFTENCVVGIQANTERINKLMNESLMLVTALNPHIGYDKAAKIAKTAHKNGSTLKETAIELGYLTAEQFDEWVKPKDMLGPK
# p53null 32C tox: p53 null cell cytotoxicity, permissive temperature; H1299-neo p53 null cells, ATP luminescence, 24 h, 32C; Potency, µM (doses to about 46.1 µM), inactives show at the highest dose activity change, negative = cytotoxicity, usual class: cytotoxic; 55,000 compounds, 0.62% hits;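 also: 0% = DMSO only and -100% = full killing by 100 µM tamoxifen; nearly all actives have a fitted effect of over 55% in size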
#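 Overnight 37C seeding (600 cells/well) of H1299-neo preceded a 24 hr, 32C exposure to compounds up to 46 uM. ATP levels, read by luminescence after 20 min at RT, indicated surviving cells.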
# p53null 39C tox: selectivity test: cytotoxicity in p53 null cells, nonpermissive temperature. H1299 p53-null (neo) cells, 39C, ATPlite viability, 24 h. Potency, µM (series often up to 46.1 µM), for the others: at the highest dose activity, negative = cell killing, usual class: cytotoxic. 55,000 compounds, 0.97% hits;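 also: 0% = DMSO only and -100% = full killing by 100 µM tamoxifen; nearly all actives have a fitted effect of over 50% in size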
#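 H1299 lung cancer cells, p53-null (H1299-neo) or expressing p53 A138V (H1299-p53A138V), were plated overnight at 37C, then exposed to compounds at up to 46 uM for 24 hr at 39C. Viability was read by ATP-based luminescence.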
# Starred values were filed as active, the others as inactive; ? = inconclusive; nt = no result shown; ! = not active in a repeat; [ ] = another dose, or the depositor's remark. In the library only some 1.2% were active in any assay of this set; here they are far more common. Calls follow the shape of the dose curve; as a rule, active = well fitted curve in the direction sought with a large enough effect; inconclusive = small, poorly fitted or top-dose-only effect, or another doubt; inactive = no such curve, though single readings can be large; an effect the other way counts as inactive or inconclusive. Unless noted, % is scaled to controls: 0 for no effect and ±100 for the full control effect; potency is read from the fitted curve at half-maximal effect.
SMILES,FH mod,p53null 32C tox,p53null 39C tox
COc1ccc(CNc2ncnc3c2cnn3-c2ccc(C)c(C)c2)cc1,5%,0%,15%
C=CC(C)(C)c1[nH]c2ccccc2c1C[C@@H]1NC(=O)[C@H](C)NC1=O,-5%[53.3 µM],nt,nt
COc1cccc(-c2nnc(Nc3nc4c(F)cccc4s3)o2)c1,nt,?,2.5µM*
COc1ccc(CNC(=O)C(=O)NCC(c2ccc3c(c2)OCO3)N2CCOCC2)cc1 (stereo unspecified),23%,4%,1%
CC(C)(Sc1ccc(CCN(CCCCC2CCCCC2)C(=O)NC2CCCCC2)cc1)C(=O)O,25µM*!,nt,nt
Cc1cc(F)c(C(=O)Nc2cccc(-c3nncn3C(C)C)n2)cc1-n1cnc(C2CC2)c1,-1%[53.3 µM],nt,nt
Cc1ccc(OCC(=O)Nc2ccc(C(=O)OCc3cc(=O)n4c(C)csc4n3)cc2)cc1,-3%,-8%,-25%
Fc1ccc(-n2ncc3c(N4CCC(Cc5ccccc5)CC4)ncnc32)cc1,-7%,-1%,18%
CCOc1ccc(-c2nonc2NC(=O)c2oc3cc(Br)ccc3c2C)cc1,-9%,?,?
Cc1oc(-c2nc3ccccc3n2C)cc1C(=O)c1ccccc1,nt,6.3µM*,11µM*
COc1ccc(C2c3c(-c4c(C)cc(C)cc4O)n[nH]c3C(=O)N2Cc2ccco2)cc1 (stereo unspecified),-25%,-10%,?
O=C(/C=C/c1cn(CC(O)CN2CCCCCC2)c2ccccc12)c1ccc(Br)cc1 (stereo unspecified),-9%,0%,16µM*
CN(C)c1ccc(/C=C(\C#N)c2nc3ccccc3c(=O)[nH]2)cc1,-3%,0.32µM*,?
COc1ccc(-n2nc3c(N4CCCC(C(=O)NCc5ccccc5C)C4)nnc(C)c3c2C)cc1 (stereo unspecified),-15%,?,16µM*
Cc1ccc2nc(/C(C#N)=C/c3ccc(-c4cccc(Cl)c4)o3)[nH]c2c1,-3%,-20%,?
COc1ccc(Nc2c3c(nc4ccccc24)CCC3)cc1Cl,-14%,-1%,?
N#Cc1ccc(OC(=O)c2cc(-c3ccc4c(c3)OCCO4)on2)cc1,-13%,?,?
CC1=C2CC(C)(C)CC2C(O)C2=C(C1)C(=O)OC2O (stereo unspecified),1%,nt,nt
COC(=O)c1c(SC)nc2ccccc2c1OCc1ccccc1Cl,-20%,-3%,-8%
CCc1ccc(NC(=O)N2CCN(c3nnc(C)c4c(C)n(-c5ccc(Cl)cc5)nc34)CC2)cc1,-18%,?,20µM*
CCOc1ccc(C(=O)Nc2ccc(C(=O)OCc3cc(=O)n4c(C)csc4n3)cc2)cc1,-11%,?,13µM*
CSc1ccc(S(=O)(=O)N2CCCC2)cc1,nt,-1%,-11%
O=C1NC(Cc2ccccc2)C(=O)N2CCCC12 (stereo unspecified),-8%,nt,nt
Cc1csc2nc(-c3cccc(NC(=O)c4ccccc4F)c3)cn12,?,?,11µM*
Cc1oc(-c2ccccc2F)nc1Cn1c(SCc2cccc(Cl)c2)nc2ccncc21,-24%,1%,-4%
SMILES,FH mod,p53null 32C tox,p53null 39C tox
C/C=C(\C)C(=O)O[C@@H]1[C@@H](C)[C@]2(O)[C@@H]3C=C(C)C(=O)[C@H]3CC(CO)=C[C@H]2C2C(C)(C)[C@@]21OC(=O)C(C)CC (stereo partly specified),-6%[53.3 µM],nt,nt
CCCCN(C)CCCNC(=O)Cn1ncc2c3ccccc3n(Cc3cc(C)ccc3C)c2c1=O,-10%,-3%,10µM*
COc1ccc(-n2c(/C=C/c3cccc(C(F)(F)F)c3)nc3ccccc3c2=O)cc1Cl,-5%,-7%,3%
CC(C)COc1ccc(C(=O)Nc2cc3nn(-c4ccccc4)nc3cc2Cl)cc1,4%,4%,15%
Cc1cc(C)c(-c2n[nH]c3c2C(c2ccccc2F)N(Cc2ccco2)C3=O)c(O)c1 (stereo unspecified),?,14%,16µM*
COc1ccc(S(=O)(=O)N2c3ccc(Cl)cc3[C@@](O)(c3ccccc3Cl)[C@H]2C(=O)N2CCC[C@@H]2C(N)=O)cc1OC,-1%[53.3 µM],nt,nt
Nc1ccc2oc(-c3ccccn3)nc2c1,nt,11µM*,-21%
S=c1ssc2c1CCC2,-1%,nt,nt
COc1ccc(/C=C/C(=O)Nc2ccc3nc4c(c(Nc5ccccc5OC)c3c2)CCCC4)cc1,-25%,-9%,?
CC(C)(C)C(=O)Nc1nnc2n1CCS2,3%,-1%,15%
O=C(Nc1ccc2[nH]nc(-c3ccncc3)c2c1)[C@@H]1CCN(CC(=O)N2CCN(c3ccc(-c4ncccn4)cc3)CC2)C1,9%,nt,nt
N#C/C(=C\c1ccc(-c2ccc(Cl)c(C(=O)O)c2)o1)c1nc2ccccc2[nH]1,40µM*,?,-24%
N#C/C(=C\c1ccc(OCc2ccc(Cl)cc2Cl)cc1)c1nc2ccccc2[nH]1,-9%,9%,-17%
COc1cccc([C@@H](C)NCCCc2ccccc2Cl)c1,-11%[53.3 µM],nt,nt
CCc1ccc(-n2c(SCc3ccccc3C)nc3[nH]ncc3c2=O)cc1,?,?,6%
Cc1cccc(C(=O)Nc2nc3c(s2)CCCC3)c1,-18%,13µM*,13µM*
O=C(Nc1nc2c(s1)CCCC2)c1ccc2ncsc2c1,nt,13µM*,11µM*
CCOC(=O)c1ccccc1NC(=O)c1ccc2c(Cl)c3c(nc2c1)CCC3,1%,?,?
CC(C)(N)c1ncc(-c2ccc(OC(F)(F)F)cc2)[nH]1,0%,nt,nt
C=C(C)[C@@H]1CC[C@]2(C)CC[C@]3(C)C(CCC4[C@@]5(C)CC[C@H](O)C(C)(C)C5CC[C@]43C)C12 (stereo partly specified),-2%[53.3 µM],nt,nt
Fc1ccc(F)c(Nc2c3c(nc4ccc(Cl)cc24)CCC3)c1,?,18%,17%
Cc1ccc(O)c(NC(=O)c2noc3c2CCCCC3)c1,-14%,13µM*,13µM*
Cc1cccc(/C=N/Nc2cc(N3CCOCC3)n3nc(-c4ccncc4)cc3n2)c1,-13%,nt,nt
O=C(Nc1cccc(C(F)(F)F)c1)c1noc2c1CCc1ccccc1-2,nt,5%,-18%
Cc1ccc(S(=O)(=O)Nc2ccc(-c3cn4ccc(C)cc4n3)cc2)cc1,nt,nt,8%
CC1OC(OCC2OC(OC3CCC4(C)C(CCC5(C)C4CC=C4C6CC(C)(C)CCC6(C(=O)OC6OC(CO)C(O)C(O)C6O)CCC45C)C3(C)CO)C(O)C(O)C2O)C(O)C(O)C1O (stereo unspecified),5%[20.6 µM],nt,nt
CC1(C)CC(NC(=O)C(=O)Nc2ccc(Cl)cc2)CC(C)(C)N1,0%,nt,nt
CCOc1ccc(-c2nonc2NC(=O)c2oc3ccc(Br)cc3c2C)cc1,-13%,13µM*,?
Cc1nn(-c2ccc(N3CCCC3)nn2)c(C)c1CCC(=O)Nc1ccccc1,nt,-3%,-8%
CCn1cnc2cc(NC(=O)c3ccco3)ccc21,nt,10µM*,13µM*
